# How the values were obtained:
# [1] = biological target: Mitogen-activated protein kinase 3 (Homo sapiens) (UniProt P27361); conditions: at 1 µM;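 also: values are mean percent inhibition of MAPK3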
# [2] = biological target: SRSF protein kinase 3 (Homo sapiens) (UniProt Q9UPE1); conditions: at 0.1 µM
# [3] = biological target: SRSF protein kinase 3 (Homo sapiens) (UniProt Q9UPE1); conditions: at 1 µM
# [4] = biological target: Mitogen-activated protein kinase 14 (Homo sapiens) (UniProt Q16539); conditions: at 0.1 µM
# [5] = biological target: Mitogen-activated protein kinase 14 (Homo sapiens) (UniProt Q16539); conditions: at 1 µM
# [6] = biological target: Mitogen-activated protein kinase 11 (Homo sapiens) (UniProt Q15759); conditions: at 0.1 µM
# [7] = biological target: Mitogen-activated protein kinase 11 (Homo sapiens) (UniProt Q15759); conditions: at 1 µM
# [8] = biological target: T1, Mitogen-activated protein kinase 13 (Homo sapiens) (UniProt O15264); conditions: at 0.1 µM
# T1 sequence (whole entry): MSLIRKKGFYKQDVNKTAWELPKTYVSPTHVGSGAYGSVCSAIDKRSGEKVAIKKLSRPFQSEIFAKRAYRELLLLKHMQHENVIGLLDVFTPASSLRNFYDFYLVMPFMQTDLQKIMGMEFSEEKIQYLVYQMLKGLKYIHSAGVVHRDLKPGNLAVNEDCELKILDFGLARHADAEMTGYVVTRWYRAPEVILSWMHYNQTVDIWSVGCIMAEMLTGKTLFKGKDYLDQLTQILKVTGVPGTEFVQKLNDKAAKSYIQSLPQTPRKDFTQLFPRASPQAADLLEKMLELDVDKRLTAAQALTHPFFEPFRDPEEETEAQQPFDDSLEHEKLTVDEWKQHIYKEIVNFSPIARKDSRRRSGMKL
# [9] = biological target: T1, Mitogen-activated protein kinase 13 (Homo sapiens); conditions: at 1 µM
# [10] = biological target: T2, Mitogen-activated protein kinase 12 (Homo sapiens) (UniProt P53778); conditions: at 0.1 µM
# T2 sequence (whole entry): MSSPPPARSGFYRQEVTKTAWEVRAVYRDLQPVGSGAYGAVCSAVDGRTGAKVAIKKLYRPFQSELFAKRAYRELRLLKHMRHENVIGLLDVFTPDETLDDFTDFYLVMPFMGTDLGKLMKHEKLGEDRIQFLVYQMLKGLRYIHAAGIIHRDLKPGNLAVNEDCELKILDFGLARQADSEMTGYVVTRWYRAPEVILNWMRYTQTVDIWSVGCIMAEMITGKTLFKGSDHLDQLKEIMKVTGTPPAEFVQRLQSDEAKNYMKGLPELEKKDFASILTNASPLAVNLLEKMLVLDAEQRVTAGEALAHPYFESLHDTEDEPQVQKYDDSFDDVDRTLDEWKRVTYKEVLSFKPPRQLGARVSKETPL
# [11] = biological target: T2, Mitogen-activated protein kinase 12 (Homo sapiens); conditions: at 1 µM
# [12] = biological target: SRSF protein kinase 1 (Homo sapiens) (UniProt Q96SB4); conditions: at 0.1 µM
# [13] = biological target: SRSF protein kinase 1 (Homo sapiens) (UniProt Q96SB4); conditions: at 1 µM
# [14] = biological target: Phosphatidylinositol 4,5-bisphosphate 3-kinase catalytic subunit alpha isoform (Homo sapiens) (UniProt P42336); conditions: at 0.1 µM
# [15] = biological target: Phosphatidylinositol 4,5-bisphosphate 3-kinase catalytic subunit alpha isoform (Homo sapiens) (UniProt P42336); conditions: at 1 µM
# [16] = biological target: T3, Phosphatidylinositol 4,5-bisphosphate 3-kinase catalytic subunit delta isoform (Homo sapiens) (UniProt O00329); conditions: at 0.1 µM
# T3 sequence (whole entry): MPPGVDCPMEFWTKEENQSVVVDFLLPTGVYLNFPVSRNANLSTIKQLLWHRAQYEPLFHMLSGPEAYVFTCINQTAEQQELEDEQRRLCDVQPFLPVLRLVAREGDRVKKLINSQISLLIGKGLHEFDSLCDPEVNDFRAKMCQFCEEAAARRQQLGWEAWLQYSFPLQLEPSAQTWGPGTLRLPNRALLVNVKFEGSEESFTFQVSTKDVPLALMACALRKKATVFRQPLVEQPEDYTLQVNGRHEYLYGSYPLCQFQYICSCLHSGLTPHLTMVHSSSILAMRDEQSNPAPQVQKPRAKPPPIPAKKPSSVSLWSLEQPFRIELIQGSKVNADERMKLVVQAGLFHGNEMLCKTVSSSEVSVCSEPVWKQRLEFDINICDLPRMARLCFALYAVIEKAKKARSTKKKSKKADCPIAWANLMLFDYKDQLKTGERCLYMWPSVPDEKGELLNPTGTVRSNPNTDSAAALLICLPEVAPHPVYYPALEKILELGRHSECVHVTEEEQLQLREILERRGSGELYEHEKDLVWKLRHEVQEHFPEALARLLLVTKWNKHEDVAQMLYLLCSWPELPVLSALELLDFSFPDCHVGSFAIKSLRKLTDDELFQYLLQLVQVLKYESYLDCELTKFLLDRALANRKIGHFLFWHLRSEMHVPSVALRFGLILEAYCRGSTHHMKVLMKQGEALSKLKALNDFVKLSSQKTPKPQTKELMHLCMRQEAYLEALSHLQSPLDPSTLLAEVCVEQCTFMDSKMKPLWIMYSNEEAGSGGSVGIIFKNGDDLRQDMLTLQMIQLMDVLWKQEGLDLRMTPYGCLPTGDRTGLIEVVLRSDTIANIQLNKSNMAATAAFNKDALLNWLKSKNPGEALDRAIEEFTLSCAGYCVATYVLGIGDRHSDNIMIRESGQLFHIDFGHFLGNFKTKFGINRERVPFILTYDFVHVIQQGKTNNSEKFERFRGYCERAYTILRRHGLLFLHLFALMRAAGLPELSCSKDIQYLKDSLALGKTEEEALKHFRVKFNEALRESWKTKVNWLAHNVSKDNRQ
# [17] = biological target: T3, Phosphatidylinositol 4,5-bisphosphate 3-kinase catalytic subunit delta isoform (Homo sapiens); conditions: at 1 µM
# [18] = biological target: Phosphatidylinositol 4-kinase beta (Homo sapiens) (UniProt Q9UBF8); conditions: at 0.1 µM
# [19] = biological target: Phosphatidylinositol 4-kinase beta (Homo sapiens) (UniProt Q9UBF8); conditions: at 1 µM
# [20] = biological target: Sphingosine kinase 1 (Homo sapiens) (UniProt Q9NYA1); conditions: at 0.1 µM;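 also: mean percent inhibition of SPHK1 activity, measured within the GSK PKIS screening panel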
# Sphingosine kinase 1 (Homo sapiens), sequence (Q9NYA1 whole entry): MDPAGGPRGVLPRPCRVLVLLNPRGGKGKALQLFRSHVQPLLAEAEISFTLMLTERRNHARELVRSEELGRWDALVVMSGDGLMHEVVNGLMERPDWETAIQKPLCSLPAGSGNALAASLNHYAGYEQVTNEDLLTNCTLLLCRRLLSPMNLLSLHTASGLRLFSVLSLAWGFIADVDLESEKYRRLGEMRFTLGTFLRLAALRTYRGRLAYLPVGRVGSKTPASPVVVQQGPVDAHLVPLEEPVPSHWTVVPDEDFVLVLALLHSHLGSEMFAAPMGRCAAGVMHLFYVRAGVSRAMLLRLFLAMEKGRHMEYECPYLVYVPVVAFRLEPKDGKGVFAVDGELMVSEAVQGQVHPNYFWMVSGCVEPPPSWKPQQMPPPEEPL
# Mitogen-activated protein kinase 3 (Homo sapiens), sequence (P27361 whole entry): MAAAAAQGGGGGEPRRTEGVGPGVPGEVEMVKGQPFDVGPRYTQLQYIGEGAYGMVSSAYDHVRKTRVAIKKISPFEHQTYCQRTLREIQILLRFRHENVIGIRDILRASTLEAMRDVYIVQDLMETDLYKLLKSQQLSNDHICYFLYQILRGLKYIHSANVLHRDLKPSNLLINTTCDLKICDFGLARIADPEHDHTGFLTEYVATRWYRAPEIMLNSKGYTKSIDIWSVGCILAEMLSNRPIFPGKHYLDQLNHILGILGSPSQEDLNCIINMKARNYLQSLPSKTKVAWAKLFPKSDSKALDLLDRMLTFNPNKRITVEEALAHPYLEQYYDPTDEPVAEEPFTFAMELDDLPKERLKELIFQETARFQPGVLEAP
# SRSF protein kinase 3 (Homo sapiens), sequence (Q9UPE1 whole entry): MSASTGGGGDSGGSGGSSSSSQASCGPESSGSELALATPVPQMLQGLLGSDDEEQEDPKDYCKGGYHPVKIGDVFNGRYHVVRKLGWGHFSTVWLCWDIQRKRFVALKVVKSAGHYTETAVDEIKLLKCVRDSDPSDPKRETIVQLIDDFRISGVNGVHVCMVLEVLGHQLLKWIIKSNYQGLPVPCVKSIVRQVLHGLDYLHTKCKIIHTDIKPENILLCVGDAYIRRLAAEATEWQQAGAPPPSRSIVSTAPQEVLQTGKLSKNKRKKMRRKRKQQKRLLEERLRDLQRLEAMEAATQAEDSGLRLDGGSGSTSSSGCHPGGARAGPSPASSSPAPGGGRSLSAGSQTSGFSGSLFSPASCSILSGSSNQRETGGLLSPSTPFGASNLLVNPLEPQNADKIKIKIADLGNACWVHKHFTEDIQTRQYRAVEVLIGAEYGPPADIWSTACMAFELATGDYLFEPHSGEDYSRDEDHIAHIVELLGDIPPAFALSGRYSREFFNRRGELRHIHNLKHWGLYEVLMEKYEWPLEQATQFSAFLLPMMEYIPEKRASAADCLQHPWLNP
# SRSF protein kinase 1 (Homo sapiens), sequence (Q96SB4 whole entry, canonical isoform): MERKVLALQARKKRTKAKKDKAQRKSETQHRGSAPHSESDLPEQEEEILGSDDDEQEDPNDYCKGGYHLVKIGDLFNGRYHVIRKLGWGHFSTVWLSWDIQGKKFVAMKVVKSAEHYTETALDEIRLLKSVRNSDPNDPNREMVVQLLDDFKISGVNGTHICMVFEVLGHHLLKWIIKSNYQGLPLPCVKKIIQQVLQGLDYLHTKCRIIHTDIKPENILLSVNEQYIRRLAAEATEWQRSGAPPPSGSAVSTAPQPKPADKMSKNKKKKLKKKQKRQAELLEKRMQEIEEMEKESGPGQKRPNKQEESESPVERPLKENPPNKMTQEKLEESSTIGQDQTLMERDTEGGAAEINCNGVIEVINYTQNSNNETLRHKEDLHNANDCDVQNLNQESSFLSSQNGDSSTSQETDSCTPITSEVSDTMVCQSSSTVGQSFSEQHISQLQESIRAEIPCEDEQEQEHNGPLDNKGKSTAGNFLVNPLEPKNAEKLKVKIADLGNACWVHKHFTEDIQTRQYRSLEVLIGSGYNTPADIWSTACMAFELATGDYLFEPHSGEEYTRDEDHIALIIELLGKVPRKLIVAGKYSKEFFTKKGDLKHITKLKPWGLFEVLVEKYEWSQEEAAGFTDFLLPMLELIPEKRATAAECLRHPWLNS
# Mitogen-activated protein kinase 14 (Homo sapiens), sequence (Q16539 whole entry): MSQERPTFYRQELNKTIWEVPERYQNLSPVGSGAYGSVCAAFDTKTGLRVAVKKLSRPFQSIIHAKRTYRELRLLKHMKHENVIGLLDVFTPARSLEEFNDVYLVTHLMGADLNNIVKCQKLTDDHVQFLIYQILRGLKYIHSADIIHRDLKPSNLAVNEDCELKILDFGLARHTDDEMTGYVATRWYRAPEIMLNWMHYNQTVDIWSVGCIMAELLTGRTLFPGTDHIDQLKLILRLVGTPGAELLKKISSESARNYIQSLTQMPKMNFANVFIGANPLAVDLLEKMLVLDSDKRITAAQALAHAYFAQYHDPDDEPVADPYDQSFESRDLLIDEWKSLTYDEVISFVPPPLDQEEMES
# Phosphatidylinositol 4,5-bisphosphate 3-kinase catalytic subunit alpha isoform (Homo sapiens), sequence (P42336 whole entry, canonical isoform): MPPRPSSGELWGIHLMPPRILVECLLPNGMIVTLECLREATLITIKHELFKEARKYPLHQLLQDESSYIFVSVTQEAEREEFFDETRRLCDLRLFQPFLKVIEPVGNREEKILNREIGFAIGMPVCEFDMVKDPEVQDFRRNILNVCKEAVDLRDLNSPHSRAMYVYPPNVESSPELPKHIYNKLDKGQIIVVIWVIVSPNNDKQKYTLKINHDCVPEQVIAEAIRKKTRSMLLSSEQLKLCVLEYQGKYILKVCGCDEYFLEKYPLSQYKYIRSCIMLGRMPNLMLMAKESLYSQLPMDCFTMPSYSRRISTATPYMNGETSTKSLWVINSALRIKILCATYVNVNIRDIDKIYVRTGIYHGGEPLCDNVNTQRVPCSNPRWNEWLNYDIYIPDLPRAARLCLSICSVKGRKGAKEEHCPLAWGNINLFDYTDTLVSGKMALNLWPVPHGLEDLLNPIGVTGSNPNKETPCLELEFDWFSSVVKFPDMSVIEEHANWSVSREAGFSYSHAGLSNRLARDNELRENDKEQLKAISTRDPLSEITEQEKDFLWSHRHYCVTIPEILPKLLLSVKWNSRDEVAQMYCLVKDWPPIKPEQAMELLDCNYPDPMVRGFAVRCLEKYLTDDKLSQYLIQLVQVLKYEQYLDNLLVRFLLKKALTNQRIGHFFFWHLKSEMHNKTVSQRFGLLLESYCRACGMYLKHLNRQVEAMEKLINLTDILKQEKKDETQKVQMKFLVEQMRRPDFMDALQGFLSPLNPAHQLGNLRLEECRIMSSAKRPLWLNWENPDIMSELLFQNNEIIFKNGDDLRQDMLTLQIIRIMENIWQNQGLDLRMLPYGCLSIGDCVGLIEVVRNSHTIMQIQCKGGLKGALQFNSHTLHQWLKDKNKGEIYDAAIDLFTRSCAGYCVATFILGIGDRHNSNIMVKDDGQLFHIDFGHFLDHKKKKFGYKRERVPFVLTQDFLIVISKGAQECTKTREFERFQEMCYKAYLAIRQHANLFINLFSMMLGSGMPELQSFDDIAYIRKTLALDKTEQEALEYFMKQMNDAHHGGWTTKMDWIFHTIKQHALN
# Mitogen-activated protein kinase 11 (Homo sapiens), sequence (Q15759 whole entry): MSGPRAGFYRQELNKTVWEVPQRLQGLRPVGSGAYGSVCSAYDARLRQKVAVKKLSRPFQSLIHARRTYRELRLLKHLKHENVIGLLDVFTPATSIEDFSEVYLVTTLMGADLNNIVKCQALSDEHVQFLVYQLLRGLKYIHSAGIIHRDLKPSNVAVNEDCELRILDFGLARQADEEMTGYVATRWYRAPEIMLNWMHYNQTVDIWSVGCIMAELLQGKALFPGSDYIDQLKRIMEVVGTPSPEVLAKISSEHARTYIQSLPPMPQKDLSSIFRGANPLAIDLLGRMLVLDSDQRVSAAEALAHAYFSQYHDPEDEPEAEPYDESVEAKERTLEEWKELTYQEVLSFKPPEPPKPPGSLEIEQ
# Phosphatidylinositol 4-kinase beta (Homo sapiens), sequence (Q9UBF8 2-816 limits assumed): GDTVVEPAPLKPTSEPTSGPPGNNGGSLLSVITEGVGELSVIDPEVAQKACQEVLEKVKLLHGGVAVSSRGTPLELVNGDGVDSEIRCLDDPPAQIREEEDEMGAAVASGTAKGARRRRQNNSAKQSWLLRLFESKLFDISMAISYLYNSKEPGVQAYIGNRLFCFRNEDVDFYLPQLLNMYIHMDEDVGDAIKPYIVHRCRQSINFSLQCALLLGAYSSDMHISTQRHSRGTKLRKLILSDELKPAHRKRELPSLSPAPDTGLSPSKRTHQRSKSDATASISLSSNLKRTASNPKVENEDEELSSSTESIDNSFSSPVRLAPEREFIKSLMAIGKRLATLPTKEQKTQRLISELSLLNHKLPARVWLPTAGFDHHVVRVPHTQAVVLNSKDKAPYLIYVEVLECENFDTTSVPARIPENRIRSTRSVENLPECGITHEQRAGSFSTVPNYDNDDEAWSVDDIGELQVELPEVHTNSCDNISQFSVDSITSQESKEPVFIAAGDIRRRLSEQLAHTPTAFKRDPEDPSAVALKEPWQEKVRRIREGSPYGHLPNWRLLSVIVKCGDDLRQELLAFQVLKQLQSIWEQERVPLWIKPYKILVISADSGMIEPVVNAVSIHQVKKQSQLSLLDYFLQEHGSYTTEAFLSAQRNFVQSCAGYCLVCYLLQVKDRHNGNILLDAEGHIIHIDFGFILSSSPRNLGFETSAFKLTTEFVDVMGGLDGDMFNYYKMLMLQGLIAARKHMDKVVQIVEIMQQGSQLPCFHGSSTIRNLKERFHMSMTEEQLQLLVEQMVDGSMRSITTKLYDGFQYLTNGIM
Compound,inhibition [1],inhibition [2],inhibition [3],inhibition [4],inhibition [5],inhibition [6],inhibition [7],inhibition [8],inhibition [9],inhibition [10],inhibition [11],inhibition [12],inhibition [13],inhibition [14],inhibition [15],inhibition [16],inhibition [17],inhibition [18],inhibition [19],inhibition [20]
O=C(Nc1n[nH]c2nc(-c3ccco3)c(Br)cc12)C1CC1,2.64%,-0.09%,-0.41%,2.53%,6.49%,3.09%,3.71%,1.46%,2.57%,2.55%,2.11%,-4.07%,-5.19%,5.44%,4.94%,2.6%,3.08%,0.77%,5.14%,0.46%
CCn1c(-c2nonc2N)nc2c(C#CC(C)(C)O)nc(OC[C@@H](N)c3ccccc3)cc21,1.84%,0.05%,3.01%,1.93%,1.14%,-1.91%,1.34%,-0.23%,-0.87%,-1.46%,-0.24%,0.57%,-0.56%,-3.76%,-3.41%,-2.59%,-3.08%,0.16%,2.95%,0.21%
COc1ccc(-c2nn3ncccc3c2-c2ccnc(Nc3ccc(Cl)c(C(F)(F)F)c3)n2)cc1,4.01%,-2.03%,-0.79%,4.58%,36.1%,2.93%,16.8%,0.64%,1.01%,1.67%,0.36%,-1.95%,-0.38%,1%,10.4%,-0.59%,2.57%,-1.86%,0.08%,19.3%
Cc1ccc(C(=O)NC2CCCCC2)cc1-c1ccc(C(=O)NCC2CC2)cc1,0.88%,1.95%,0.5%,5.36%,17.4%,4.59%,14.2%,1.77%,2.53%,-0.98%,1.27%,-2.04%,-2.48%,1.35%,-0.53%,1.89%,1.33%,3.97%,-5.9%,-7.61%
CCn1c(-c2nonc2N)nc2c(C#CC(C)(C)O)nc(CN3CCCC3)cc21,0.84%,-1.03%,-0.96%,0.68%,-0.47%,-2.47%,0.28%,0.31%,-1.59%,1.31%,0.15%,-2.3%,-2.96%,-2.21%,-0.12%,0.87%,3.83%,-0.02%,-2.03%,0.49%
COc1ccc(-c2ccncc2)cc1C(N)=O,5.57%,0.64%,-1.37%,7.77%,9.51%,-0.28%,5.04%,5.1%,6.16%,4.29%,5.57%,-3.43%,-2.49%,5.07%,4.31%,2.29%,3.83%,-1.68%,4.03%,1.01%
COc1cc(C)c(NC(=O)CN(C)C)cc1Nc1nc(Nc2cccc(F)c2C(N)=O)c2cc[nH]c2n1,0.63%,2.12%,7.69%,1.35%,5.59%,3.27%,3.23%,-0.43%,1.87%,0.52%,1.38%,-2.61%,-3.29%,0.75%,0.03%,0.12%,2.2%,5.07%,1.45%,
Fc1cccc(COc2ccc(Nc3ncnc4cc(-c5ccc[nH]5)sc34)cc2Cl)c1,1.55%,-2.27%,-1.34%,1.24%,4.89%,0.23%,-0.16%,1.98%,2.15%,4.35%,2.1%,-1.71%,-1.58%,3.58%,10.8%,2.77%,9.44%,-8.05%,2.94%,1.48%
CS(=O)(=O)CCNCc1ccc(-c2ccc3ncnc(Nc4ccc(OCc5cccc(F)c5)c(C(F)(F)F)c4)c3c2)o1,2.51%,-1.77%,-0.64%,4.28%,11.8%,3.77%,8.93%,1.37%,5.37%,1.92%,3.16%,-1.9%,-0.25%,3.86%,7.14%,2.85%,7.89%,,-2.15%,-0.87%
CN1CCC(C(=O)Nc2n[nH]c3nnc(-c4ccccc4)cc23)CC1,7.39%,-1.72%,-1.01%,2.08%,5.41%,5.95%,5.33%,1.73%,5.59%,3.05%,3.34%,-2.38%,-0.73%,4.88%,4.26%,1.61%,1.12%,,,1.63%
CCN1CCC(CC(=O)Nc2n[nH]c3nc(-c4cccs4)c(Br)cc23)CC1,0.02%,-0.78%,2.42%,-3.19%,0.26%,-1.99%,3.07%,-0.36%,-1.98%,-1.67%,-2.22%,1.28%,1.67%,-1.25%,-0.57%,0.69%,2.28%,4.28%,-0.5%,-0.97%
CCn1c(-c2nonc2N)nc2cnc(Oc3cccc(NC(=O)c4ccc(OCCN5CCOCC5)cc4)c3)cc21,-0.18%,-2.67%,-1.29%,2.01%,5.87%,0.84%,1.06%,-1.34%,4.61%,8.56%,3.67%,-1.96%,-3.13%,2.83%,3.79%,1.26%,3.06%,-7.57%,-2.56%,3.68%
Nc1nc(-c2ccccn2)c(-c2ccc3ncccc3n2)s1,1.04%,0.57%,0.83%,-0.64%,6.59%,1.28%,3.29%,2.8%,5.95%,-0.21%,1.76%,-1.15%,-0.55%,4.05%,5.74%,2.87%,3.05%,4.8%,0.96%,-1.16%
